CHX counter: Cycloheximide Counterscreen for Small Molecule Inhibitors of Shiga Toxin | cell reporter, cycloheximide protein synthesis inhibition counterscreen | max response, % | 300,000 tested, 12% active; in the data active = max response mostly above about 13%, no sharp cut-off; inactive = mostly below about 14%; also: read at 38.3 µM for the half of the compounds with a filed dose
HCMV antiviral: qHTS Assay for inhibitors of the human cytomegalovirus (HCMV); HFF cells, HCMV-luciferase reporter, 72 h; active compounds read low; activity change, negative = inhibition, % at 57.5 µM; 410,000 tested, 4.5% active; AID 1259415, 2018; in the data active = activity change below about -60%; inconclusive = no clear call, values can overlap the other calls; inactive = above about -39%
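Luciferase read-out from HCMV-luciferase-infected HFFs (MOI 1 PFU/cell) 72 h post infection at 37C; compounds added after 16 h cell attachment; activity normalized between buffer-only basal and Salinomycin (10uM) inhibitor controls.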
Pf growth 48h: Primary qHTS for delayed death inhibitors of the malarial parasite plastid, 48 hour incubation; P. falciparum luciferase growth in erythrocytes, 48 h; Potency, µM (series often up to 28.7 µM), usual class: inhibitors; 310,000 tested, 5.9% active
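Here the parasites carry a stable luciferase gene and grow inside erythrocytes in Albumax-based RPMI medium with compound for one erythrocytic cycle. Activity is scored as loss of luminescent signal.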
Shiga toxin inh: A qHTS for Small Molecule Inhibitors of Shiga Toxin. Vero cells, Shiga toxin protein synthesis inhibition reporter. inhibition, % at 38.7 µM. 290,000 tested, 9.2% active; in the data active = inhibition mostly above about 28%, no sharp cut-off; inactive = mostly below about 43%
HCV inhibitor: qHTS Assay for Inhibitors of Hepatitis C Virus (HCV); Huh7.5.1 HCVcc-Cre infection, luciferase reporter, 44 h; 340,000 tested, 3.4% active; Potency, µM (titrated, usually from 41.8 µM), most hits filed as inhibitors
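Compounds are dispensed onto cells plated 4 h earlier at 1,000 per well, with HCVcc-Cre virus (about 0.5 moi) added next. Following 44 h of culture, luminescent signal is measured for 15 sec after 15 min with substrate at room temperature.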
Pf growth 96h: Primary qHTS for delayed death inhibitors of the malarial parasite plastid, 96 hour incubation; AID 504834, 2011; 320,000 tested, 6.9% active; Potency, µM (top dose mostly 28.7 µM), usual class: inhibitors; P. falciparum luciferase reporter growth, 96 h
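Readout is luminescence from an integrated firefly luciferase in P. falciparum. Red cells, 2% hematocrit and 0.05% parasitemia final, were cultured with compound through two parasite generations (96 hours) at 37 C, 5% CO2.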
Each line names hits and unclear results; the compound was inactive in the other large screens; ! = not confirmed by another sample. Compounds with a hit are over-represented: about 21% of the library has one in this group of screens. Unless noted, calls follow the shape of the dose curve; as a rule, active = well fitted inhibition curve with a large enough effect; inconclusive = small, poorly fitted or top-dose-only effect, or another doubt; inactive = no such curve, though single readings can be large or run the other way.

Cc1ccc(S(=O)(=O)N2CCOCC2)cc1C(=O)NCc1ccccn1	none (no result: CHX counter, Shiga toxin inh)
CCc1ccc(C2c3[nH]c4ccccc4c3CCN2C(=O)c2cc(C)nn2C)cc1 (stereo not given)	Pf growth 48h inconclusive, HCV inhibitor inconclusive
Cn1ncc(Br)c1C(=O)N/N=C/c1ccc(OS(=O)(=O)c2ccccc2)cc1	none
Cc1nnsc1Sc1ccccc1	none
O=C(OCCN1CCOCC1)c1ccc(Cl)cc1Cl	CHX counter 39, Shiga toxin inh 48
CCC(=O)Nc1ccc(S(=O)(=O)N2CCc3ccccc32)cc1	none
Cc1ccsc1/C=C1\SC(=S)N(CC2CCCO2)C1=O (stereo not given)	HCMV antiviral inconclusive, HCV inhibitor inconclusive, Pf growth 96h 1.3µM
Cc1cc(NC(=O)/C=C/c2ccccc2Cl)n(-c2nc3ccccc3[nH]2)n1	CHX counter 14.2, Pf growth 48h inconclusive, HCV inhibitor inconclusive, Pf growth 96h inconclusive
O=C(CC(C(=O)O)c1ccccc1)c1cccs1 (stereo not given)	Pf growth 96h inconclusive
CC(C)(CC(=O)O)CC(=O)Nc1ccc2c(c1)ncn2CCc1ccccc1	Pf growth 96h inconclusive
O=C(NC1=NCCS1)c1cc(-c2cccc(Br)c2)nc2ccccc12	CHX counter 20, Pf growth 48h inconclusive
Cc1nc2ccc(Oc3ccccc3)cc2s1	Pf growth 96h inconclusive (no result: CHX counter, Shiga toxin inh)
CCn1c(N)c(C(=O)Nc2ccccc2C(=O)OC)sc1=S	HCV inhibitor 10µM, Pf growth 96h 13µM
COCCCNc1nc2c(-c3cccc(Br)c3)nnn2c2ccccc12	none (no result: CHX counter, Pf growth 48h, Shiga toxin inh, HCV inhibitor, Pf growth 96h)
COc1ccc(N2CC(C(=O)N[C@@H](CC(C)C)C(=O)NC3CCCCC3)CC2=O)cc1 (stereo not given in full)	Pf growth 48h inconclusive, Pf growth 96h 14.7µM
CC(=O)N1c2ccc(S(=O)(=O)N3CCC(C(=O)Nc4ncccc4C)CC3)cc2CC1C (stereo not given)	Pf growth 96h inconclusive
Oc1ccccc1-c1nc(NCCN2CCOCC2)c2ccccc2n1	Pf growth 48h inconclusive, HCV inhibitor 7.08µM, Pf growth 96h inconclusive
CC(=O)N1c2ccc(S(=O)(=O)N3CCC(C(=O)Nc4cccc(C)n4)CC3)cc2CC1C (stereo not given)	HCMV antiviral -86.7, Pf growth 48h inconclusive, HCV inhibitor 1.26µM
CCOC(=O)C1=C(C)NC(SC)=C(C#N)C1CC(C)C (stereo not given)	Pf growth 48h 1.7µM, HCV inhibitor inconclusive, Pf growth 96h inconclusive
CC(C)(C)c1nn(-c2ccccc2)c2[nH]c(=O)c(CNCc3ccc4c(c3)OCO4)cc12	Pf growth 96h 0.329µM (no result: Pf growth 48h)
COC(=O)c1c(NC(=O)C2COc3ccccc3O2)sc2c1CCN(C(C)=O)C2 (stereo not given)	Pf growth 48h inconclusive, HCV inhibitor inconclusive, Pf growth 96h inconclusive
COC(=O)C1CCN(C(=O)Cn2nnc(-c3cccc(F)c3)n2)CC1	none
Cc1cccc2sc(NC(=O)C3CCCN(S(=O)(=O)c4cccc5nonc45)C3)nc12 (stereo not given)	Pf growth 48h 11.7µM, Pf growth 96h inconclusive
O=S(=O)(Nc1cccc(-c2ccc(N3CCCCCC3)nn2)c1)c1ccc(F)cc1	CHX counter 43, Shiga toxin inh 85, HCV inhibitor inconclusive
C=CCNCCCCOc1ccc(Br)cc1C	Pf growth 96h 9.28µM
Cc1ccc(N2CC(C(=O)NC3CC3)CC2=O)cc1Cl (stereo not given)	none
O=C(Cc1ccc(Cl)cc1)Nc1ccc(Br)cn1	CHX counter 36, Shiga toxin inh 72, Pf growth 96h inconclusive
O=C(OCCN1CCOCC1)c1ccc2c(c1)OCCO2	CHX counter 53, Shiga toxin inh 75
COc1ccccc1-c1oc2ccccc2c1-c1ccccc1OC	none (no result: CHX counter, Pf growth 48h, Shiga toxin inh, Pf growth 96h)
O=C(NN1CCN(Cc2ccccc2Cl)CC1)c1ccc(Cl)cc1	HCMV antiviral -61
CCOC(=O)c1cccc(NC(=O)N2CCOCC2)c1	none
CS(=O)(=O)N(CCC#N)Cc1ccco1	none
Cn1c(N/N=C/c2c[nH]c3ccccc23)nc2ccccc21	CHX counter 45, Pf growth 48h 7.4µM, Shiga toxin inh 167, HCV inhibitor inconclusive, Pf growth 96h 1.7µM
O=S(=O)(c1ccc(Cl)c(C(F)(F)F)c1)N1CCN(CC(O)COCC2CCCO2)CC1 (stereo not given)	CHX counter 32
CCC(OC(=O)C(NC(=O)c1ccccc1)c1ccccc1)C(=O)Nc1cc(C)on1 (stereo not given)	none
COc1ccc(C(=O)Cc2ccc(OC)c(OC)c2)c(OC)c1	CHX counter 12.0, HCMV antiviral inconclusive, HCV inhibitor inconclusive (no result: Pf growth 96h)
COc1cc(NC(=O)Nc2cccc3cccnc23)cc(OC)c1OC	CHX counter 16, Pf growth 48h inconclusive, HCV inhibitor inconclusive
CN(C)c1nnnn1-c1ccc(OC(F)(F)F)cc1	none
CCC(=O)OC1C(N(C)C)CC(C)O[C@H]1O[C@H]1[C@H](C)[C@@H](O[C@H]2CC(OC)[C@@H](O)C(C)O2)[C@H](C)C(=O)O[C@@H](CC)[C@](C)(O)[C@@H](O)[C@H](C)C(=O)[C@@H](C)C[C@]1(C)O (stereo not given in full)	Pf growth 96h 7.6µM (no result: CHX counter, HCMV antiviral, Shiga toxin inh, HCV inhibitor)
COc1cc(OC)cc(-c2c(C#Cc3ccsc3)c3cc(-c4ccc5cc[nH]c5c4)ccc3n2C)c1	Pf growth 48h inconclusive, Pf growth 96h 1.9µM (no result: CHX counter, Shiga toxin inh)
CCOC(=O)c1[nH]c(COC(=O)CCCOc2ccccc2)c(C(=O)OCC)c1C	Pf growth 48h 13µM, Pf growth 96h inconclusive (no result: HCMV antiviral)
Cc1cccc(N2C(=O)N(Cc3cccc(C#N)c3)c3ccccc3S2(=O)=O)c1	none (no result: CHX counter, Pf growth 48h, Shiga toxin inh, HCV inhibitor, Pf growth 96h)
O=C(Nc1ncc(Cc2ccc(SC(F)F)cc2)s1)c1ccc(OC(F)F)cc1	HCMV antiviral -86, HCV inhibitor inconclusive
COc1cccc(CNC(=O)CN2N=C(c3ccc(C)cc3)CCC2=O)c1	none (no result: CHX counter, Pf growth 48h, Shiga toxin inh, HCV inhibitor, Pf growth 96h)
CCCCn1cnc2c(sc3nc4c(cc32)CSC(C)(C)C4)c1=O	CHX counter 77.9, Shiga toxin inh 55.1
O=[N+]([O-])c1cccnc1N1CCCCC1	none
COCCCN1C(=O)c2[nH]nc(-c3ccccc3O)c2C1c1ccc(Cl)cc1 (stereo not given)	Pf growth 48h inconclusive, HCV inhibitor inconclusive, Pf growth 96h inconclusive
O=C(CSc1nnnn1CCCO)Nc1ccc2c(c1)OCO2	none
COc1cccc(NC(=O)N2CCC(NC(=O)C(Cc3ccccc3OC)NC(C)=O)CC2)c1 (stereo not given)	Pf growth 96h inconclusive
CCOC(=O)c1ccc(NS(=O)(=O)c2ccc3c(c2)n(C)c(=O)n3C)cc1	HCMV antiviral -67!
COc1cc2c(cc1OC)CN(C1CCCN(Cc3cc(Cl)ccc3O)C1)CC2 (stereo not given)	Pf growth 48h inconclusive, Pf growth 96h 9.28µM
O=C(O)c1ccccc1-n1c2ccccc2c2ccccc21	none
Cc1cccc(-c2oc3ccccc3c2-c2ccc3c(c2)OCO3)c1	Pf growth 48h inconclusive, Pf growth 96h 9.3µM
O=C(CSc1ncnc2sc3c(c12)CCCC3)N1CCC(c2noc3ccc(F)cc23)CC1	HCV inhibitor 11µM! (no result: Pf growth 96h)
Cc1ccc(Cl)cc1N1CCN(C(=O)c2ccccc2SCC(=O)N2CCCC2)CC1	Pf growth 48h inconclusive, HCV inhibitor 11.2µM, Pf growth 96h inconclusive (no result: CHX counter, Shiga toxin inh)
Cc1ccnc(NC(c2ccccc2)c2ccc3cccnc3c2O)c1 (stereo not given)	HCMV antiviral -77.7, HCV inhibitor 12.6µM (no result: CHX counter, Pf growth 48h, Shiga toxin inh, Pf growth 96h)

From PubChem BioAssay
